Measurements from PubChem BioAssay (NCATS).
Values joined by “and” are separate entries in the source; they are usually repeats but may differ in a detail not shown here. Identical values can stand only once. Records with an inconclusive call do not appear. Unmarked numbers belong to inactive results. Active and inactive are the calls of the source. Calls come from the whole dose curve; as a rule, active = well fitted cell-killing curve with a large enough effect; inconclusive = small, poorly fitted or top-dose-only effect, or effect the other way; inactive = no such curve, though single readings can be large or run the other way.

Test: Viability qHTS for spleen associated tyrosine kinase inhibitor (SYKi) drug resistant MV4-11 cells (AID 1963824); note: nearly all actives have a fitted effect of over 35% in size
Conditions: SYKi-resistant MV4-11 viability, CellTiter-Glo, 72 h; series mostly up to 45 µM
In short: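 SYK-inhibitor-resistant MV4-11 AML cells were seeded at 500 per well onto compound and cultured 72 hours (37 °C, 5% CO2). CellTiter-Glo was then added, and after 10 min at room temperature, luminescence gave viability.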
Potency is the fitted concentration of half-maximal effect.

**Q.** Which Potency does the source give for `CC(C)=C/C=C\[C@H](C)[C@H]1CC[C@]2(C)C[C@@H]3C(C)=CC(=O)C3/C(CO)=C\C[C@@H]12` (stereo partly drawn) here?
**A.** 14.3 µM (active)

**Q.** Which Potency does the source give for `COc1c(O)cc2c(c1O)C(=O)O[C@H](C)[C@H]2O` here?
**A.** inactive

**Q.** Which Potency does the source give for `CNC(=O)c1ccccc1Nc1cc(Nc2ccc(N3CCOCC3)cc2OC)ncc1C(F)(F)F` here?
**A.** 0.326 µM (active)

**Q.** Which Potency does the source give for `CN1CCN(c2cccc(Nc3nc4c(-c5ccc(S(C)(=O)=O)cc5)cccn4n3)c2)CC1` here?
**A.** 130 nM (active) and 296 nM (active)

**Q.** With `CCCCC(=O)O[C@]1(C(=O)CO)CC[C@H]2[C@@H]3CCC4=CC(=O)CC[C@]4(C)[C@H]3[C@@H](O)C[C@@]21C` as the compound, how does the Potency read?
**A.** inactive

**Q.** With `CC1CCC2C(C)(C)C(O)CCC2(C)C12Cc1c(O)cc3c(c1O2)CN(C(CCCN=C(N)N)C(=O)O)C3=O` (stereo not drawn) as the compound, how does the Potency read?
**A.** 5.63 µM (active)

**Q.** With `CC(C)(O)/C=C1/C(=O)C(C)(C)C(=O)C(C)(C)C1(O)O[C@@H]1O[C@H](COC(=O)c2cc(O)c(O)c(O)c2)[C@@H](O)[C@H](O)[C@H]1O` (stereo partly drawn) as the compound, how does the Potency read?
**A.** inactive

**Q.** For `CC[C@H]1OC(=O)[C@H](C)[C@@H](O[C@H]2C[C@@](C)(OC)[C@@H](O)[C@H](C)O2)[C@H](C)[C@@H](O[C@@H]2O[C@H](C)C[C@H](N(C)C)[C@H]2O)[C@@](C)(O)C[C@@H](C)[C@@H]2N[C@@H](COCCOC)OC([C@H]2C)[C@]1(C)O`, which Potency is on record?
**A.** inactive

**Q.** For `Nc1ncnc2c1nc(N)n2[C@@H]1O[C@H](CO)[C@@H](O)[C@H]1O`, which Potency is on record?
**A.** 0.517 µM (active)

**Q.** Which Potency does the source give for `CC(=O)OC1CC(O)(C(C)C)C2C(OC(=O)c3ccc(O)cc3)C=C(C)C(=O)CC12C` (stereo not drawn) here?
**A.** 11.2 µM (active)

**Q.** Which viability, % of control does the source give for `COC1CC(OC2CCC3(C)C(=CCC4C3CCC3(C)C(C(C)O)CCC43O)C2)OC(C)C1OC1OC(C)C(OC2OC(COC3OC(COC4OC(CO)C(O)C(O)C4O)C(O)C(O)C3O)C(O)C(O)C2O)C(OC)C1O` (stereo not drawn) here?
**A.** 97.1% [at 9.25 µM]

**Q.** Which Potency does the source give for `Cc1cc(-c2nncc3c(C(C)(C)C)c(OCc4ncnn4C)nn23)no1` here?
**A.** inactive

**Q.** Which Potency does the source give for `O=C(O)/C=C/c1ccc(O)c(O[C@@H]2O[C@H](CO)[C@@H](O)[C@H](O)[C@H]2O)c1` here?
**A.** inactive

**Q.** For `CCOC(=O)c1sc(NC(=O)[C@H](C(C)C)n2c(=O)[nH]c3ccccc3c2=O)nc1C`, which Potency is on record?
**A.** 16.4 µM (active)

**Q.** For `COc1ccc(C[C@H](N)C(=O)N[C@H]2[C@@H](O)[C@H](n3cnc4c(N(C)C)ncnc43)O[C@@H]2CO)cc1`, which Potency is on record?
**A.** 0.184 µM (active)

**Q.** With `CC1CC2OCC3(O)CCC(O)C(C14CC(c1ccoc1)OC4=O)C23CO` (stereo not drawn) as the compound, how does the Potency read?
**A.** inactive

**Q.** Which Potency does the source give for `Cc1ncsc1-c1ccc([C@H](C)NC(=O)[C@@H]2C[C@@H](O)CN2C(=O)[C@@H](NC(=O)COCCCOCCNC(=O)C[C@@H]2N=C(c3ccc(Cl)cc3)c3c(sc(C)c3C)-n3c(C)nnc32)C(C)(C)C)cc1` here?
**A.** 0.0023 µM (active)

**Q.** Which Potency does the source give for `C[C@]1(CO)CCC[C@]2(C)C3=C(CCC12)COC3` (stereo partly drawn) here?
**A.** inactive

**Q.** For `CC(=O)OC[C@@]12[C@H](O)C[C@@H](C)[C@]3(C[C@@H](c4ccoc4)OC3=O)[C@H]1C[C@H](O)C[C@]21CO1`, which Potency is on record?
**A.** inactive

**Q.** Which Potency does the source give for `CC1=C2C(=O)C=C(CO)C2C2OC(=O)C(CS(=O)(=O)O)C2C(OC(=O)Cc2ccc(O)cc2)C1` (stereo not drawn) here?
**A.** inactive

**Q.** Which Potency does the source give for `COc1cc(CCc2ccc(OCC=C(C)C)cc2)cc(OC)c1OC` here?
**A.** 5.7 µM (active)

**Q.** With `COc1cc(C(=O)OC[C@H]2O[C@@H](OC(C)(C)C(=O)O)[C@H](O)[C@@H](O)[C@@H]2O)cc(OC)c1O` as the compound, how does the Potency read?
**A.** inactive

**Q.** Which Potency does the source give for `COC(=O)N1CCC(n2ncc3c(N4CCOCC4)nc(-c4ccc(NC(=O)Nc5ccc(CO)cc5)cc4)nc32)CC1` here?
**A.** 0.0184 µM (active)

**Q.** With `O=C(NCc1ccc(OC(F)(F)F)cc1)C1c2ccccc2C(=O)N1C1CCOCC1` (stereo not drawn) as the compound, how does the Potency read?
**A.** inactive

**Q.** With `C/C=C(\C)C(=O)O[C@H]1C=C(CO)C(=O)[C@H](OC(C)=O)[C@H]1C(C)C` as the compound, how does the Potency read?
**A.** 1.8 µM (active)

**Q.** Which Potency does the source give for `CC(=O)OC1CC(=O)C2(C)C3CC4=C(OC(C)CC4=O)OC3(C)CCC2C1(C)C` (stereo not drawn) here?
**A.** inactive

**Q.** For `CCN(CC)CCOCCOC(=O)C(CC)(CC)c1ccccc1`, which Potency is on record?
**A.** 23.1 µM (active)

**Q.** With `Nc1nc2cc(-c3ccc4ncc(C(=O)N5CCOCC5)n4c3)ccc2o1` as the compound, how does the Potency read?
**A.** 10.5 µM (active)
